This is a sample that favours compounds with a hit; in the whole collection about 1.6% have one here.
KCNQ2 block: KCNQ2 (rat) channel inhibition. O88943. CHO-K1 KCNQ2, FluxOR thallium flux, 20 min; hits give low values. B-score at 10 µM. 310,000 compounds, 1.1% hits;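 active = fluorescence ratio B-score at most minus 3 library SDs, with starting brightness B-score within 2 library SDs, cut at about -5.5 in these data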
KCNQ2 pot: potentiators of rat KCNQ2 potassium channel; CHO-K1 KCNQ2, FluxOR thallium flux fluorescence; hits give high values; B-score at 10 µM; 310,000 compounds, 0.54% hits; AID 2239;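 active = fluorescence ratio B-score at least 3 SD of library B-scores, with initial fluorescence B-score within 3 of them, cut at about 5.3 in these data; same plate scores as AID 2156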;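 also: B-score of peak minus minimum over baseline fluorescence ratio after K+ and Tl+ stimulus; positive B-score means potentiation of KCNQ2 with more thallium influx and brighter signal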
Kir21 confirm: confirmation of mouse Kir2.1 potassium channel inhibitors | Tl flux remaining, % of negative control (hits give low values), % at 10 µM | Kir2.1-expressing cells, FluxOR thallium flux fluorescence; hits give low values | shares compounds with KCNQ2 pot | 2,300 compounds, 41% hits | AID 2032;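 active = Primary-screen hit whose thallium flux fell at least 3 control SD below untreated wells in both duplicates, with normal baseline fluorescence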;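 also: 0% = blank wells without stimulus and 100% = stimulated no-compound controls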
Target sequence (P35561 whole entry, looked up): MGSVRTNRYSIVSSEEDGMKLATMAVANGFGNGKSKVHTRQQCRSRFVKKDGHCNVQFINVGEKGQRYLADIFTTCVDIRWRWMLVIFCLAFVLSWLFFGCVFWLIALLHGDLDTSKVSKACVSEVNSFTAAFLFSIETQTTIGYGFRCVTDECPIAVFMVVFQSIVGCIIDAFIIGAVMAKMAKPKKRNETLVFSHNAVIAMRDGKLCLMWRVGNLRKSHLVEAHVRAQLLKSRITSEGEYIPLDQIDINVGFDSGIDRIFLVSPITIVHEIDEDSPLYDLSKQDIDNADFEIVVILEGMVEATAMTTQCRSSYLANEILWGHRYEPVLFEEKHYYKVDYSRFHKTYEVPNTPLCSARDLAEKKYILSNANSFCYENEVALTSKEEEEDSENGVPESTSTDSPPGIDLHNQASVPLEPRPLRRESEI
HEK293 ctr: counter-screen for Kir2.1 inhibitors: effect in parental HEK293 cells. shares compounds with KCNQ2 pot. FluxOR thallium flux fluorescence; 0% = unstimulated blank wells. FluxOR signal as % of negative control (100 = no effect), % at 10 µM. 2,300 compounds, 19% hits. AID 2105;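 active = dye signal at least 3 control SD above or below untreated wells in both duplicates, raw fluorescence within 3, either direction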;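 also: percent is based on the flux ratio of peak minus minimum fluorescence over baseline F0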
CHO-K1 ctr: parental CHO-K1 activity in KCNQ2 potentiator counter-screen; parental CHO-K1 cells, FluxOR thallium flux fluorescence; zero = vehicle mean+3SD, 100% = vehicle-minus-blank window; AID 2282; activity increase over 3SD of controls, % at 10 µM; 1,200 compounds, 43% hits; shares compounds with KCNQ2 pot;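 active = signal rise of at least 3 SD above the untreated control mean, in both duplicate wells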;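 also: counter screen of KCNQ2 potentiator hits so any rise reflects channel-independent effects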
KCNQ1 pot spec: human KCNQ1 counter-target activity of KCNQ2 potentiators; shares compounds with KCNQ2 pot; activation over 3SD threshold, % at 10 µM; 1,200 compounds, 28% hits; CHO KCNQ1 stable, FluxOR thallium flux fluorescence; beyond 3SD, as % of vehicle-control signal;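 active = fluorescence ratio rise of at least 3 SD of vehicle wells above their mean, in both replicate wells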;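 also: 0% = vehicle mean plus 3 SD and 100% = vehicle minus unstimulated blank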
KCNQ2 pot conf: rat KCNQ2 channel potentiator confirmation | 1,200 compounds, 68% hits | shares compounds with KCNQ2 pot | CHO-KCNQ2 cells, FluxOR thallium flux fluorescence | potentiation, less the hit threshold, % at 10 µM | AID 2287;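 active = fluorescence ratio rising 3 SD or more over the vehicle control mean in both replicates, plus primary screen hit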;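 also: peak minus minimum thallium fluorescence divided by baseline after K/Tl stimulus; 0% = vehicle mean plus 3 SD and 100% = vehicle minus unstimulated blank difference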
Kir21 spec: mouse Kir2.1 off-target activity of KCNQ2 potentiators; activity over 3SD threshold, % at 10 µM; 1,200 compounds, 2% hits; shares compounds with KCNQ2 pot; AID 2345; HEK293 Kir2.1, FluxOR thallium flux fluorescence;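 active = fluorescence ratio rise of at least 3 SD above the vehicle-control mean, seen in both replicates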;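 also: 0% = vehicle mean plus 3 SD and 100% = vehicle minus no-stimulus blank window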
KCNQ2 W236L MoA: rat KCNQ2 W236L mutant potentiation by KCNQ2 potentiators. shares compounds with KCNQ2 pot. current increase over 3SD of negative controls (%), hits give high values, % at 25 µM. 940 compounds, 10% hits. CHO KCNQ2-W236L, automated patch clamp current. AID 2558;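 active = current increase at least 3 SD of the untreated controls above them in both duplicate recordings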
* marks the source's active call; other numbers are inactive results; i = inactive; . = no result given.

SMILES	KCNQ2 block	KCNQ2 pot	Kir21 confirm	HEK293 ctr	others
CN1CCN(/C=C(\C#N)S(=O)(=O)c2ccc(Cl)cc2)CC1	i	.	.	.
CCOc1ccc(S(=O)(=O)NCc2ccc3c(c2)OCO3)cc1C(=O)O	i	1.4	.	.
Cc1ccc2cc(C(c3nnnn3C3CCCC3)N(Cc3ccccc3)Cc3ccco3)c(=O)[nH]c2c1 (stereo not given)	i	.	.	.
COC(=O)C[C@H]1c2cc(F)cc(F)c2S(=O)(=O)N1C1CCN(Cc2ccccc2)CC1	i	0.77	.	.
COc1ccc(C[C@H]2CN3C(=NC[C@@H]3Cc3ccccc3)N2C[C@H](C)NC(=O)CCC2CCCCC2)cc1	i	.	38%*	i
Cc1ccc(C(=O)N/C(=C\c2ccc(Cl)cc2)C(=O)NCCN2CCOCC2)cc1	i	0.56	.	.
N#Cc1c(C(F)(F)F)cc(-c2ccccc2)nc1SCc1nc(N)nc(N2CCOCC2)n1	i	10*	i	i	CHO-K1 ctr=-19;KCNQ1 pot spec=-22;KCNQ2 pot conf=17*;Kir21 spec=-17;KCNQ2 W236L MoA=i
O=C(COc1ccc(-c2nnc(N3CCCCC3)c3ccccc23)cc1)N1CCCCC1	i	.	.	.
COc1ccccc1N1CCN(/N=C/C=C/c2ccccc2[N+](=O)[O-])CC1	i	.	.	.
Cc1cccc(NS(=O)(=O)c2cc(C(=O)N3CCCCCC3)ccc2C)c1	i	.	.	.
CCc1ccc(S(=O)(=O)/N=C2\C=C(Nc3cccc(C(=O)O)c3)C(=O)c3ccccc32)cc1	i	1.2	.	.
O=C(NCCCN1CCCC1=O)c1cc(-c2ccc3c(c2)OCO3)nc2ccccc12	i	.	.	.
CCCC(=O)NCCc1nc2ccccc2n1CCC	i	2	.	.
COc1ccc(N2CCN(C(=O)c3oc4ccccc4c3NC(=O)Cc3ccc(OC)c(OC)c3)CC2)cc1	i	.	.	.
COc1ccc(C[C@H]2CN3C(=NC[C@@H]3C(C)C)N2CCNC(=O)CCC2CCCCC2)cc1	i	.	64%*	i
O=C(NCC(c1ccco1)N1CCN(c2ccc(F)cc2)CC1)C1CCCCC1 (stereo not given)	i	0.02	.	.
O=c1ccc(Cl)nn1-c1ccccc1	i	.	.	.
CC[n+]1c(/C=C/c2ccc(N(C)C)cc2)ccc2ccccc21	-9.3*	-9.3	i	i
CCN(CC)CCCNc1ccc(-c2nnc(-c3ccc(OCC(C)C)cc3)o2)cn1	-7.3*	-7.3	65%*	i
CC1(C)CCc2cc(-c3ccn(S(=O)(=O)c4ccccc4Cl)n3)ccc2O1	i	19*	i	i	CHO-K1 ctr=4.6*;KCNQ1 pot spec=-9;KCNQ2 pot conf=39*;Kir21 spec=-28;KCNQ2 W236L MoA=3.0%*
CC(C)C(NC(=O)Nc1ccccc1)C(=O)Nc1cccc(S(=O)(=O)N(C)C)c1 (stereo not given)	i	.	.	.
COC(=O)c1cn(NC(=O)/C=C/c2cc(OC)ccc2OC)c(=O)c2ccccc12	i	.	.	.
Cn1c(CNC(=O)CNC(=O)c2ccccc2F)cc(=O)n(C)c1=O	i	0.08	.	.
CCC(C)n1c(=O)c2sccc2n2c(CCCC(=O)N3CCC(C(N)=O)CC3)nnc12 (stereo not given)	i	0.11	.	.
COc1ccc(NC(=S)NC(=O)c2csnn2)cc1	i	11*	i	242%*	CHO-K1 ctr=21*;KCNQ1 pot spec=-10;KCNQ2 pot conf=30*;Kir21 spec=-19;KCNQ2 W236L MoA=i
SMILES	KCNQ2 block	KCNQ2 pot	Kir21 confirm	HEK293 ctr	others
COCCn1c(SCC(=O)N2CCCC2)nc2c([nH]c3ccccc32)c1=O	i	1.3	.	.
C=CCNC(=O)CN1CCN(C(c2ccccc2)c2ccccc2)CC1	i	0.45	.	.
O=C(Cc1nc2ccccc2[nH]1)c1ccc(Cl)cc1	i	.	.	.
Cc1ccc(-c2ccc(/C=N\NC(=O)c3cc4c(ccc5ccccc54)o3)o2)cc1[N+](=O)[O-]	i	0.08	.	.
CC(=O)SCC(=O)N=c1sc2cc(F)ccc2n1C	i	5.9*	i	i	CHO-K1 ctr=-16;KCNQ1 pot spec=-5;KCNQ2 pot conf=5.6*;Kir21 spec=-35;KCNQ2 W236L MoA=i
CC(NC(=O)Cc1ccccc1)c1ccc(F)cc1 (stereo not given)	i	1	.	.
CC(=O)N1c2ccccc2C(C)(c2ccccc2)CC1(C)C (stereo not given)	i	.	.	.
Cc1ccc2nc(NC(=S)NC(=O)c3ccco3)sc2c1	i	12*	i	228%*
Cc1ccccc1C(=O)NC(=S)NCCC1=CCCCC1	i	0.92	.	.
Cc1cc(C)cc(OCC(=O)N/N=C/c2ccco2)c1	i	.	.	.
COc1ccc(C2(C(=O)NCc3ccccc3Cl)CCOCC2)cc1OC	i	0.8	.	.
CN1CCN(CC(=O)Nc2cc(S(=O)(=O)N3CCOCC3)ccc2Cl)CC1	i	.	.	.
COc1cc(/C=C/c2ccc3cccc(OC)c3n2)c(O)c([N+](=O)[O-])c1	i	0.63	.	.
Cc1csc(=O)n1CCC(=O)OCC(=O)c1ccc(Br)cc1	i	.	.	.
CCN(c1nc(N)c(C(=O)N=C(N)N)nc1Cl)C(C)C	i	5.3*	42%*	i	CHO-K1 ctr=9.8*;KCNQ1 pot spec=-9;KCNQ2 pot conf=-2;Kir21 spec=-94;KCNQ2 W236L MoA=i
c1ccc(CSc2nnnn2-c2cccc3ccccc23)nc1	i	.	66%*	i
CCc1ccc(C(=O)CSC2=C(C#N)C(c3ccco3)C(C(C)=O)=C(C)N2)cc1 (stereo not given)	i	9.8*	i	i	CHO-K1 ctr=113*;KCNQ1 pot spec=-11;KCNQ2 pot conf=-5;Kir21 spec=-24
Cc1ccccc1NC(=O)CC(O)(C(F)(F)F)C(F)(F)F	i	0.22	.	.
COc1ccc(/C=C/c2cc(=O)c3cc(Cl)ccc3o2)cc1	i	.	i	i
COc1ccc(-c2cc(C(F)(F)F)n3nc(C)cc3n2)cc1	i	.	.	.
COc1ccc(CCN2CC(C(=O)NCC(=O)Nc3ccc(F)c(F)c3)CC2=O)cc1OC (stereo not given)	i	0.45	.	.
Cc1ccccc1SCC(=O)OCC(=O)N(C)c1c(N)n(Cc2ccccc2)c(=O)[nH]c1=O	i	0.99	.	.
COc1ccc(-c2cc(=O)c3cc(OC)ccc3o2)cc1	i	0.36	.	.
O=C(Nc1ccccc1Cl)c1ccccc1Cl	i	.	.	.

Compound activity: PubChem, Johns Hopkins Ion Channel Center
